Measurements: publication PMC5540273 (PLoS ONE, 2017)

Experiments:
Details in all cases: concentration: 1 μM, replicates: in singlicate; n = 1
[1] = test system: JAK1(JH2domain-pseudokinase)
[2] = test system: JAK2(JH1domain-catalytic)
[3] = test system: JAK3(JH1domain-catalytic)
JNK1 = test system: T1, JNK1
T1 construct: gene MAPK8

JNK2 = test system: T2, JNK2
T2 construct: gene MAPK9

JNK3 = test system: T3, JNK3
T3 construct: gene MAPK10

KIT-autoinhibited = test system: KIT-autoinhibited
KIT = test system: KIT
LATS1 = test system: LATS1
LATS2 = test system: LATS2
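Further: KINOMEscan kinase panel screen.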

Structure (SMILES) | %Inh [1] [%] | %Inh [2] [%] | %Inh [3] [%] | %Inh (JNK1) [%] | %Inh (JNK2) [%] | %Inh (JNK3) [%] | %Inh (KIT-autoinhibited) [%] | %Inh (KIT) [%] | %Inh (LATS1) [%] | %Inh (LATS2) [%]
COc1ccc(C2=C(Nc3cccc(O)c3)C(=O)NC2=O)cc1 [SB-390766] | 0 | 13 | 0 | 21 | 16 | 1 | 2 | 14 | 0 | 0
CCOc1nccc(-c2c(-c3ccc(F)cc3)ncn2C2CCNCC2)n1 [SB-249175] | 0 | 26 | 26 | 58 | 89 | 90.2 | 8 | 17 | 0 | 29
Cl.Cl.NCC(NC(=O)c1cc(-c2cccnc2)c(-c2ccnc3[nH]ccc23)s1)c1ccccc1 (stereo not drawn) [GSK1323434] | 0 | 31 | 79 | 44 | 61 | 41 | 0 | 19 | 0 | 11
Cn1cc(-c2ccc3c(c2)CCN3C(=O)Cc2cc(F)cc(F)c2F)c2c(N)ncnc21 [GSK2634140] | 0 | 11 | 0 | 15 | 24 | 4 | 0 | 99.1 | 80 | 7
CN(C)CCOc1ccc(-c2cc(-c3ccc(Cl)c(O)c3)c(-c3ccncc3)[nH]2)cc1.Cl.Cl [SB-684387] | 23 | 33 | 10 | 3 | 34 | 36 | 2 | 5 | 0 | 30
CCn1c(-c2nonc2N)nc2c(-c3ccccc3)ncc(OCCCN)c21.O=C(O)C(F)(F)F.O=C(O)C(F)(F)F [GSK260205] | 71 | 3 | 0 | 26 | 85 | 85 | 0 | 41 | 100 | 93.8
Nc1ncnc2scc(-c3ccc(NC(=O)Cc4cc(F)ccc4F)cc3)c12.O=C(O)C(F)(F)F [SB-731254-M] | 49 | 27 | 0 | 35 | 19 | 18 | 87 | 100 | 13 | 36
CN(c1ccc(NC(=O)Nc2cccc(Cl)c2)cc1)c1ccnc(N)n1.Cl [GW830707] | 0 | 27 | 0 | 0 | 0 | 0 | 45 | 100 | 18 | 0
N#Cc1cnc2cc(-c3cnc(CNCCN4CCOCC4)s3)ccc2c1Nc1ccc(Oc2ccccc2)cc1 [GW664114] | 0 | 0 | 0 | 13 | 6 | 0 | 0 | 19 | 0 | 3
